# From PubChem BioAssay (EPA / NIEHS)
# Records with an inconclusive call do not appear. Activity calls are given as the source filed them. Rule for the calls, unless noted: active = hit-call score of the fitted dose curve at least 0.9, where 1 is the maximum; inactive = score below 0.9.
# How the values were obtained:
# [1] = APR_HepG2_CellCycleArrest_1hr: Apredica 1-hour HepG2 Assay for Cell Cycle Arrest (AID 2282666); conditions: high-content imaging, actives raise or lower the signal
# Procedure, shortened: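 Cell cycle arrest scored from nuclear DNA content (Hoechst 33342) using high-content imaging of fixed HepG2 cells after 1 h treatment across 0.39–200 uM, in duplicate. Gain or loss fitted relative to 0.5% DMSO.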
# [2] = ACEA_ER_80hr: ACEA Biosciences xCELLigence Real-Time Cell Analysis on Estrogen Receptor Agonism for Proliferation (AID 2282667; active = hit-call score of the fitted dose curve at least 0.9, where 1 is the maximum); conditions: T47D proliferation, impedance (xCELLigence), 80 h
# Procedure, shortened: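 Estrogen-driven proliferation is captured as electrode impedance in T47D cells 80 h after compound addition. Test articles ran at 8 concentrations, 1:4 dilutions from 100 uM final, in two replicate plates.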
# [3] = APR_HepG2_MicrotubuleCSK_1hr: Apredica 1-hour HepG2 Assay for Microtubule CSK Stabilty (AID 2282669); conditions: HepG2 microtubule cytoskeleton imaging, actives raise or lower the signal
# Procedure, shortened: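 Alpha-tubulin immunofluorescence, imaged by automated high-content microscopy with Hoechst nuclear segmentation, measured cytoskeletal change after 1 h dosing of HepG2 at 0.39–200 uM in 0.5% DMSO. Activity fitted in both directions relative to DMSO.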
# [4] = APR_HepG2_MitoticArrest_1hr: Apredica 1-hour HepG2 Assay for Mitotic Arrest (AID 2282672); conditions: high-content imaging, actives raise or lower the signal
# Procedure, shortened: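 Ten-point concentration series (0.39 to 200 uM, duplicates, 0.5% v/v DMSO) applied to human HepG2 liver cells for 1 hr. High-content imaging of phospho-histone H3 and Hoechst-stained nuclei after fixation and permeabilization; DMSO-normalised bidirectional fit.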
# [5] = APR_HepG2_P-H2AX_1hr: Apredica 1-hour HepG2 Assay for H2AX Phosphorylation (AID 2282673); conditions: high-content imaging, actives raise or lower the signal
# Procedure, shortened: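 Phospho-H2A.x immunofluorescence (1:200, FITC secondary) plus Hoechst nuclear stain, quantified by high-content imaging in HepG2 after 1 hr compound exposure. Ten concentrations, 0.39 to 200 uM, in duplicate with 0.5% DMSO; fit both directions against DMSO.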
# [6] = APR_HepG2_MitoMass_1hr: Apredica 1-hour HepG2 Assay for Mitochondrial Mass (AID 2282674); conditions: high-content imaging, actives raise or lower the signal
# Procedure, shortened: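 Mitochondrial mass is taken from MitoTracker Red CMXRos (250 nM, 30 min, pre-fixation) fluorescence imaged at 20x in HepG2 cells. Exposure lasted 1 hr across ten concentrations, 0.39 to 200 uM, 0.5% DMSO; DMSO baseline, bidirectional fitting.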
# [7] = APR_HepG2_MitoMembPot_1hr: Apredica 1-hour HepG2 Assay for Mitochondrial Membrane Potential (AID 2282675); conditions: imaging, actives raise or lower the signal
# Procedure, shortened: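 Mitochondrial membrane potential read as MitoTracker Red CMXRos intensity by automated imaging of fixed HepG2 cells. Dye at 250 nM for 30 min pre-fixation; compounds 0.39 to 200 uM for 1 hour, duplicate wells, 0.5% DMSO.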
# [8] = APR_HepG2_NuclearSize_1hr: Apredica 1-hour HepG2 Assay for Nuclear Size (AID 2282670); conditions: high-content imaging, actives raise or lower the signal
# Procedure, shortened: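 Nuclear size measured by high-content imaging of Hoechst 33342 nuclear stain after formaldehyde fixation; human HepG2 line exposed 1 hr to compounds at 0.39–200 uM in 0.5% DMSO, with bidirectional curve fitting relative to DMSO.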
# [9] = APR_HepG2_p53Act_1hr: Apredica 1-hour HepG2 Assay for p53 Activation (AID 2282671); conditions: high-content imaging, actives raise or lower the signal
# Procedure, shortened: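 After 1 h exposure (0.39–200 uM, 0.5% DMSO final, duplicates), fixed HepG2 cells were labelled with anti-p53 antibody plus Hoechst nuclear stain. Fluorescence quantified by automated 20x imaging; changes fitted in both directions against DMSO.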
SMILES,outcome [1],outcome [2],outcome [3],outcome [4],outcome [5],outcome [6],AC50 [7],outcome [8],outcome [7],outcome [9],AC50 [2],AC50 [8],AC50 [9],AC50 [5]
CC(C)N1C(=O)N(c2ccccc2)CSC1=NC(C)(C)C,inactive,inactive,inactive,inactive,inactive,inactive,114 µM (active),,,,,,,
CS(=O)(=O)c1cc(C(F)(F)F)ccc1C(=O)c1cnoc1C1CC1,inactive,inactive,inactive,inactive,inactive,inactive,,inactive,inactive,,,,,
O=C(O)c1c(Cl)ccc2cc(Cl)cnc12,inactive,inactive,inactive,inactive,inactive,inactive,,inactive,inactive,,,,,
COP(=S)(OC)Oc1ccc([N+](=O)[O-])c(C)c1,inactive,inactive,inactive,inactive,inactive,inactive,,,inactive,inactive,,,,
CCC(C)n1c(=O)[nH]c(C)c(Br)c1=O (centres undefined),inactive,inactive,inactive,inactive,inactive,inactive,,inactive,inactive,,,,,
CCOc1nc(C(Cl)(Cl)Cl)ns1,inactive,inactive,inactive,inactive,inactive,inactive,,,inactive,inactive,,,,
CCN(CC)c1nc(C)cc(OP(=S)(OC)OC)n1,inactive,inactive,inactive,inactive,inactive,inactive,,,inactive,inactive,,,,
Nc1cnn(-c2ccccc2)c(=O)c1Cl,inactive,inactive,inactive,inactive,inactive,inactive,,,inactive,,,,,
Clc1cccc(C(Cl)(Cl)Cl)n1,inactive,inactive,inactive,inactive,inactive,inactive,,,inactive,inactive,,,,
CSC(=O)c1c(C(F)F)nc(C(F)(F)F)c(C(=O)SC)c1CC(C)C,inactive,inactive,inactive,inactive,inactive,inactive,,,inactive,,,,,
CCOc1nc(F)cc2nc(S(=O)(=O)Nc3c(Cl)cccc3Cl)nn12,inactive,inactive,inactive,inactive,inactive,inactive,,inactive,inactive,,,,,
CC1(C)C(C(=O)OC(C#N)c2cccc(Oc3ccccc3)c2)C1(C)C (centres undefined),inactive,inactive,inactive,inactive,inactive,inactive,,,inactive,inactive,,,,
COc1cc(OC)nc(NC(=O)NS(=O)(=O)c2ncccc2OCC(F)(F)F)n1,inactive,inactive,inactive,inactive,inactive,inactive,,inactive,inactive,,,,,
Cc1nc(N(C)C)nc(OC(=O)N(C)C)c1C,inactive,inactive,inactive,inactive,inactive,inactive,,,inactive,,,,,
Cc1ccc(N=CN(C)C=Nc2ccc(C)cc2C)c(C)c1,inactive,inactive,inactive,inactive,inactive,inactive,108 µM (active),,,,,,,
CC(C)(C)C(=O)C(Oc1ccc(Cl)cc1)n1cncn1 (centres undefined),inactive,,inactive,inactive,inactive,inactive,,inactive,inactive,inactive,22.5 µM (active),,,
COCc1cnc(C2=NC(C)(C(C)C)C(=O)N2)c(C(=O)O)c1 (centres undefined),inactive,inactive,inactive,inactive,inactive,inactive,,inactive,inactive,,,,,
CCOP(=S)(OCC)Oc1nc(Cl)n(C(C)C)n1,inactive,inactive,inactive,inactive,inactive,inactive,,,inactive,,,,,

SMILES,outcome [1],outcome [2],outcome [3],outcome [4],outcome [5],outcome [6],AC50 [7],outcome [8],outcome [7],outcome [9],AC50 [2],AC50 [8],AC50 [9],AC50 [5]
COc1ccc(-c2ccccc2)cc1NNC(=O)OC(C)C,inactive,inactive,inactive,inactive,inactive,inactive,,,inactive,,,,,
C=C(C)CN(CC)c1c([N+](=O)[O-])cc(C(F)(F)F)cc1[N+](=O)[O-],inactive,inactive,inactive,inactive,inactive,inactive,,,inactive,inactive,,,,
CCOP(=O)(OCC)Oc1nc(Cl)c(Cl)cc1Cl,inactive,inactive,inactive,inactive,inactive,inactive,,,inactive,,,,,
CCCC(=NOCC)C1=C(O)CC(CC(C)SCC)CC1=O (centres undefined),inactive,inactive,inactive,inactive,inactive,inactive,,,inactive,,,,,
Cc1cnc(C2=NC(C)(C(C)C)C(=O)N2)c(C(=O)O)c1 (centres undefined),inactive,inactive,inactive,inactive,inactive,inactive,,,inactive,,,,,
CCCN(CC)CC1COC2(CCC(C(C)(C)C)CC2)O1 (centres undefined),inactive,inactive,inactive,inactive,inactive,inactive,,inactive,inactive,,,,,
CC(C)NC(=O)N1CC(=O)N(c2cc(Cl)cc(Cl)c2)C1=O,inactive,inactive,inactive,inactive,inactive,inactive,,,inactive,,,,,
CCN(CC)C(=O)C(C)Oc1cccc2ccccc12 (centres undefined),inactive,inactive,inactive,inactive,inactive,inactive,,inactive,inactive,,,,,
CC1(C)CCC(=Cc2ccc(Cl)cc2)C1(O)Cn1cncn1 (centres undefined),inactive,inactive,inactive,inactive,inactive,inactive,,inactive,inactive,,,,,
COP(=S)(OC)SCn1nnc2ccccc2c1=O,inactive,inactive,inactive,inactive,inactive,inactive,,inactive,inactive,inactive,,,,
N#Cc1c[nH]cc1-c1cccc2c1OC(F)(F)O2,inactive,inactive,inactive,inactive,inactive,inactive,,inactive,inactive,,,,,
O=c1n(Cl)c(=O)n(Cl)c(=O)n1Cl,inactive,inactive,inactive,inactive,inactive,inactive,,,inactive,inactive,,,,
COCC(=O)N(c1c(C)cccc1C)C(C)C(=O)OC (centres undefined),inactive,inactive,inactive,inactive,inactive,inactive,,inactive,inactive,,,,,
CC1(C)C(C=C(Cl)Cl)C1C(=O)OC(C#N)c1cccc(Oc2ccccc2)c1 (centres undefined),inactive,inactive,inactive,inactive,inactive,inactive,,,inactive,inactive,,,,
CC1(C)CON(Cc2ccccc2Cl)C1=O,inactive,inactive,inactive,inactive,inactive,inactive,,,inactive,,,,,
OC(c1ccc(Cl)cc1)(c1ccc(Cl)cc1)C(Cl)(Cl)Cl,inactive,inactive,inactive,inactive,,inactive,34.2 µM (active),,,,,110 µM (active),109 µM (active),90.1 µM (active)
COc1cc(Cl)c(OC)cc1Cl,inactive,inactive,inactive,inactive,inactive,inactive,,inactive,inactive,,,,,
N#Cc1c(Cl)cccc1Cl,inactive,inactive,inactive,inactive,inactive,inactive,,,inactive,inactive,,,,
